Out of some 420,000 compounds screened, about 64,000 (15%) were called active. About 27% were inconclusive and are not listed. These entries were drawn from the full list. Unmarked numbers belong to inactive results. The call rests on the fitted dose curve; in most records, active means well fitted inhibition curve with a large enough effect; inconclusive means small, poorly fitted or top-dose-only effect; inactive means flat fitted curve, though single readings scatter.
assay: qHTS for Inhibitors of human tyrosyl-DNA phosphodiesterase 1 (TDP1): qHTS in cells in absence of CPT; details: DT40 Tdp1-/- hTDP1 cells, no CPT, ATP luminescence, 48 h; activity change, negative = growth inhibition: at 46.2 µM (top of the series); further: nearly all actives have a fitted effect of over 55% in size
Method in brief: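 Seeded 400 DT40-hTDP1 cells/well (vehicle DMSO, no 20 nM CPT); pinned compounds; ≥48 hr at 37 °C; CellTiter-Glo luminescence as viability measure.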
On the % scale 0 is the no-effect control and ±100 the full control effect; potency means the concentration at half of the fitted maximal effect.

| SMILES | activity change, negative = growth inhibition | Potency |
| --- | --- | --- |
| CCCn1c(N)c(C(=O)CSc2nnc(-c3cccnc3)n2-c2ccc(C)cc2C)c(=O)[nH]c1=O | -27.8% | – |
| Cc1cc(Cl)c(S(=O)(=O)NCCC(=O)O)cc1OCC(N)=O | -5.51% | – |
| COc1ccc([C@H]2N[C@]3(CCCN(Cc4ccco4)C3=O)[C@H]3C(=O)N(C)C(=O)[C@@H]23)cc1 | -28.7% | – |
| CN(Cc1ccccc1)C(=O)c1cn(C)c2ccc(S(=O)(=O)N3CCCCC3)cc2c1=O | 0.261% | – |
| CC(=O)c1cccc(NC(=S)N2CCCC2)c1 | 25.2% | – |
| c1ccc(Nc2n[nH]nc2-c2ccccc2)cc1 | -6.64% | – |
| Cc1c(NC(=O)C(C)OC(=O)c2ccccc2O)c(=O)n(-c2ccccc2)n1C (stereo unspecified) | -11% | – |
| COc1cc(OC)c(/C=N/NC(=O)c2ccc([N+](=O)[O-])cc2)cc1Br | -16.1% | – |
| O=S1(=O)CC(N2CCN(CCO)CC2)CN1Cc1cn(Cc2cccc(Cl)c2)nn1 (stereo unspecified) | 6.99% | – |
| CCNC(=O)CC1C(=O)N(c2ccc(F)cc2)C(=O)N1CCc1sccc1C (stereo unspecified) | -13.8% | – |
| CCCCCNC(=O)C1c2ccccc2Oc2ccccc21 | -20.9% | – |
| O=C(c1cccc(C(=O)N2CCc3ccccc32)n1)N1CCc2ccccc21 | -27% | – |
| COc1ccccc1-n1nnnc1SCC(=O)NC(=O)Cc1ccccc1 | 9.83% | – |
| CCCCCCn1cc(C(=O)O)c(=O)c2cc(F)c(N3CCCCC3)cc21 | 1.32% | – |
| CCC(O)C1CCN(Cc2cn(-c3ccc(OC)cc3)nc2-c2cccc(F)c2)CC1 (stereo unspecified) | – | 20.6 µM (active) |
| Cn1nccc1NC(=O)CC(CC(=O)O)c1ccccc1 (stereo unspecified) | 2.44% | – |
| Cc1nc2ccn(Cc3cccs3)c(=O)c2cc1C(=O)NCc1ccc(Cl)cc1 | – | 16.4 µM (active) |
| O=C(Nc1ccc(S(=O)(=O)N2CCCC2)cc1Cl)C1=COCCO1 | -23.1% | – |
| CCOC(=O)c1c(C2CC2)csc1NC(=O)CSCc1c(C)noc1C | -27.5% | – |
| COc1ccccc1NC(=O)COC(=O)COc1ccccc1F | -3.57% | – |
| CCn1nc(C(=O)NNC(=O)C2CSC3(C)CCC(=O)N23)c2ccccc2c1=O (stereo unspecified) | -9.61% | – |
| Cc1nn(C)cc1C(=O)NNC(=S)Nc1ccc(Cl)cc1 | -3.84% | – |

| SMILES | activity change, negative = growth inhibition | Potency |
| --- | --- | --- |
| Cc1ccc(-n2c(SCC(=O)c3ccccc3)nc3c([nH]c4ccccc43)c2=O)cc1 | – | 3.66 µM (active) |
| COc1ccc(C(=O)/C=C/c2cccnc2)c(OC)c1 | – | 18.4 µM (active) |
| CCOC(=O)C1=CCC(c2ccc(F)cc2)N(S(=O)(=O)c2ccc(C)cc2)C1 (stereo unspecified) | – | 18.4 µM (active) |
| Cc1ccccc1CSc1nc(-c2ccccc2)nc2c1Cc1c(CO)cnc(C)c1O2 | -18.4% | – |
| CCNC(=O)COC(=O)/C=C/c1c(C)nn(Cc2cccc(OC)c2)c1Cl | -26.6% | – |
| O=C1CN(C(=O)Nc2ccccc2C(F)(F)F)C(c2ccccc2)c2c(sc3c2CCCC3)N1 (stereo unspecified) | – | 18.4 µM (active) |
| Cn1cnc(S(=O)(=O)N2C[C@@H](O)COC[C@@H]3O[C@H](CC(=O)NC4CCC4)CC[C@H]32)c1 | -4.51% | – |
| CC(=O)c1cccc(NC(=O)[C@@H](NC(N)=O)C(C)C)c1 | 17.4% | – |
| Cc1ccc(-c2cn3c(n2)sc2cc(C(=O)NCCCc4ccccc4)ccc23)cc1 | – | 8.2 µM (active) |
| CC(C)C(c1nnnn1C(C)(C)C)N1CCN(Cc2cccnc2)CC1 (stereo unspecified) | 8.15% | – |
| CC1CCN(C(=O)CSc2nnc(-c3ccco3)n2N)CC1 | 2.17% | – |
| CC1CN(S(=O)(=O)c2ccc(C(=O)NN3CCN(C)CC3)cc2)CC(C)O1 (stereo unspecified) | 4.66% | – |
| COC(=O)C1(C)NC(c2ccccc2OC)C2C(=O)N(c3ccccc3)C(=O)C21 (stereo unspecified) | 9.08% | – |
| O=C(CSc1nc2ccccc2[nH]1)c1cccs1 | -21.9% | – |
| Fc1ccc(OCc2nn3c(Cn4nnc5ccccc54)nnc3s2)cc1 | -27.8% | – |
| CC1CCCCC1NC(=O)/C(C#N)=C/C=C/c1ccccc1[N+](=O)[O-] (stereo unspecified) | – | 9.2 µM (active) |
| COc1ccc(-c2nc3ccccc3c(=O)n2CCc2ccc(O)cc2)cc1 | – | 9.2 µM (active) |
| CCOc1c2ccc(C(=O)NCc3ccc(OC(F)(F)F)cc3)cc2nn1C | -6.96% | – |
| CCN(CC)C(=O)c1nc[nH]c1C(=O)N(C)Cc1ccccc1 | 1.62% | – |
| CC(=O)NS(=O)(=O)c1ccc(NC(=S)NC(=O)C(C)(C)C)cc1 | -2.91% | – |
| O=C(CCC(=O)Nc1ccccc1)N/N=C/c1ccccc1F | 0.37% | – |
| Clc1ccccc1CSc1nnc(-c2ccco2)c(-c2ccco2)n1 | -20.7% | – |

| SMILES | activity change, negative = growth inhibition | Potency |
| --- | --- | --- |
| COc1ccccc1C(=O)NCCC(=O)NC(C)CCc1ccccc1 (stereo unspecified) | -17.9% | – |
| CC(=O)Oc1ccc(C(C)=O)c2c1OCCO2 | -8.77% | – |
| Cc1ccc(C(=O)O)cc1S(=O)(=O)NCC1CCCO1 (stereo unspecified) | -3.24% | – |
| COc1cccc(N(C(=O)CNC(=O)c2ccco2)C(C(=O)NC2CCCCC2)c2cccnc2)c1 (stereo unspecified) | -7.84% | – |
| COc1ccc(/C=C/C(=O)c2cc(Br)ccc(=O)c2O)cc1 | – | 20.6 µM (active) |
| Cc1c(C)n2c(SCC(=O)NC3CCCC3)nnc2[nH]c1=O | -3.76% | – |
| COCCCN1C(=O)c2ccc(C(=O)OCC(=O)NCc3ccccc3OC)cc2C1=O | 7.9% | – |
| O=C(COc1cccc(F)c1)Oc1ccc(C(=O)c2ccccc2)cc1 | -2.56% | – |
| COc1ccc(NC(=S)SC)cc1OC | -28.8% | – |
| Cc1noc(C)c1NC(=O)Nc1ccc2c(c1)C(=O)N([C@H](C)CO)C[C@H](C)[C@@H](CN(C)C(=O)Nc1ccccc1)O2 | -1.47% | – |
| CCOC(=O)c1[nH]c(C)c(CCC(=O)NCc2ccccc2C)c1C | -8.09% | – |
| CS(=O)(=O)N(Cc1ccccc1)c1ccc(C(=O)NN=C2CCCCCC2)cc1 | -12% | – |
| Cc1ccsc1C(=O)NNC(=O)COc1ccc(Br)cc1 | -8.53% | – |
| COc1cc2c(cc1OC)CC(=O)N(CCCN(C)C[C@H]1Cc3cc(OC)c(OC)cc31)CC2 | -20.3% | – |
| COc1cc(C2C(C(=O)c3ccc(C)o3)=C(O)C(=O)N2Cc2cccnc2)ccc1O (stereo unspecified) | -0.599% | – |
| Cc1cc(Cl)ccc1C(=O)C1CCCN(C(=O)c2ccc3c(c2)OCO3)C1 (stereo unspecified) | – | 8.2 µM (active) |
| COc1ccc(CCNC(=O)COC(=O)c2cnc(Cl)c(Cl)c2)cc1 | 1.66% | – |
| CCC(C)NC(=O)c1nn(C)c(=O)c2ccccc12 (stereo unspecified) | -8.51% | – |
| C/C(N)=C(\C#N)C(=O)NCCc1ccccn1 | 14.5% | – |
| NC(=O)COc1ccc2c3c(c(=O)oc2c1)CCCCC3 | -16.1% | – |
| O=c1cnnc(Nc2ccccc2)[nH]1 | 0.313% | – |
| CCCCN1CC(COCc2ccccc2)OCCS1(=O)=O (stereo unspecified) | -27.9% | – |

| SMILES | activity change, negative = growth inhibition | Potency |
| --- | --- | --- |
| COc1cc(OC)c(NC(=O)c2cnc(N3CCCC3)nc2C)cc1Cl | -19.9% | – |
| CCOc1cc(/C=N/NC(=O)c2cccc(S(=O)(=O)N3CCOCC3)c2)ccc1OCC(=O)N(C)C | -4.34% | – |
| CCc1nc2ccc(C(=O)N(C)CCN(C)C)cn2c1N(CC)CCOC | -1.11% | – |
| Cc1cc(-c2ccc(C)c(S(=O)(=O)NCCCN(Cc3ccccc3)C(C)C)c2)on1 | – | 13 µM (active) |
| COC(=O)c1ccc(OC)c(Cn2c(=O)n(Cc3ccccc3)c(=O)c3c2c2cc(OC)ccc2n3C)c1 | 12.5% | – |
| CN1CCN(S(=O)(=O)c2ccc(NC(=O)c3ccco3)cc2)CC1 | 3.04% | – |
| COC(=O)N1CCC2(CCCN(Cc3ccccc3OC)C2)CC1 | -0.23% | – |
| O=C(CN1C(=O)COc2ccccc21)Nc1ccc(F)cc1 | -26.2% | – |
| COc1cc(OC)cc(C(=O)NCC(=O)OCC(=O)NC(C)CCc2ccccc2)c1 (stereo unspecified) | 6.49% | – |
| NC(=O)C1(N2CCCC2)CCN(Cc2ccccc2)CC1 | 1.08% | – |
| O=C(CCc1nnc2ccc(NCc3ccccc3Cl)nn12)NCC1CCN(C2CCCC2)C1 (stereo unspecified) | -15.2% | – |
| COc1ccc(-c2nc3cc([N+](=O)[O-])ccc3o2)cc1OC | -5.45% | – |
| COC1[C@H](OC(N)=O)C(O)[C@H](Oc2ccc3c(O)c(NC(=O)c4ccc(O)c(CC=C(C)C)c4)c(=O)oc3c2C)OC1(C)C (stereo partly specified) | -6.85% | – |
| CCCN1Cc2cccc(C(=O)NCc3ccccc3)c2C1=O | -3.84% | – |
| N=c1c2c3c(sc2ncn1N)CCCCC3 | 19.2% | – |
| O=S(=O)(NCCc1ccncc1)c1ccccc1 | -0.539% | – |
| C=CCNC(=S)NNC(=O)c1cc(Cl)ccc1OC | 3.87% | – |
| CC1CCN(S(=O)(=O)c2ccc3c(c2)N(CC(=O)NCCc2ccccc2)C(=O)CO3)CC1 | – | 20.6 µM (active) |
| O=C(Oc1cccc(C(=S)N2CCOCC2)c1)c1cccc(Cl)c1 | -8.76% | – |
| CCCc1nc(N2CCN(C)CC2)c2sc(=S)n(-c3ccccc3)c2n1 | – | 16.4 µM (active) |
| Oc1ccccc1CNc1ncc(Br)cc1Br | -23.9% | – |
| CCOC(=O)N1CCC(NC(=O)Cc2cn(C)c3ccccc23)CC1 | -10.6% | – |

| SMILES | activity change, negative = growth inhibition | Potency |
| --- | --- | --- |
| COc1cccc(CNC(=O)Cn2c(=O)c3cccn3c3ccc(F)cc32)c1OC | 6.54% | – |
| CC(C)OC(=O)c1c(NC(=O)c2ccco2)sc2c1CCCC2 | 2.44% | – |
| CC(C)c1ccc(N2CC(C(=O)Nc3nccs3)CC2=O)cc1 (stereo unspecified) | -19% | – |
| COc1ccc(NC(=O)CSc2nnnn2-c2cccc(OC)c2)cc1 | 6.93% | – |
| Cc1ccc(N/C(N)=N/c2nc(C(F)(F)F)cc(C(F)(F)F)n2)cc1 | 6.24% | – |
| COC(=O)COc1ccc2c(c1C)O/C(=C\c1ccco1)C2=O | -27.7% | – |
| CC(=O)c1ccc(NC(c2ccc(F)cc2)c2nnc(-c3ccccc3)o2)cc1 (stereo unspecified) | – | 8.2 µM (active) |
| CCOC(=O)C1CCN(C(c2cc3cc(C)cc(C)c3[nH]c2=O)c2nnnn2C2CCCCC2)CC1 (stereo unspecified) | -8.63% | – |
| C[C@@H]1CN([C@H](C)CO)S(=O)(=O)c2ccc(C#C[C@@H](C)O)cc2O[C@@H]1CN(C)Cc1ccc(-c2ccccc2)cc1 | – | 6.51 µM (active) |
| Cc1c(NC(=O)c2cc(-c3ccc(Cl)s3)nc3ccccc23)c(=O)n(-c2ccccc2)n1C | – | 16.4 µM (active) |
| COc1ccc(C(=O)Nc2ccc(NC(=O)C(C)C)nc2)cc1 | -7.31% | – |
| COCCN(C(=O)COC(=O)Cc1cccc(OC)c1)c1c(N)n(Cc2ccccc2)c(=O)[nH]c1=O | 16.1% | – |
| CC(C)(O)C(=O)NN(C(=O)c1ccccc1)c1cccc(Br)c1 | 4.16% | – |
| COc1cc2[nH]c(=S)n(Cc3ccc(F)cc3)c(=O)c2cc1OC | -23.7% | – |
| CC1(C(=O)NS(=O)(=O)c2cccs2)CCN1C(=O)Cc1ccc(-c2ccccc2)cc1 (stereo unspecified) | -3.62% | – |
| Cn1c(=O)c2cn(-c3cccc4ccccc34)cc2n(C)c1=O | – | 25.9 µM (active) |
| Cc1nc(CN2CCN(C(=O)CCc3nnc(Cc4c[nH]c5ccccc45)o3)CC2)cs1 | -10.5% | – |
| CN(C)CC/C=C1\c2ccccc2CSc2ccccc21 | -2.35% | – |
